Bioassay records from PubChem.
Rows were chosen to be rich in hits. Some 12% of all compounds tested hit in one or more screens of this group.
G9a inh-1 = G9a (human) methyltransferase inhibition; Potency, µM (series often up to 102 µM), hits mostly inhibitors; 8.8% of 350,000 active; G9a H3K9 monomethylation, AlphaScreen, 2 h; AID 504332; also: nearly all actives have a fitted effect of over 75% in size
Target sequence (Q96KQ7 913-1193 limits assumed): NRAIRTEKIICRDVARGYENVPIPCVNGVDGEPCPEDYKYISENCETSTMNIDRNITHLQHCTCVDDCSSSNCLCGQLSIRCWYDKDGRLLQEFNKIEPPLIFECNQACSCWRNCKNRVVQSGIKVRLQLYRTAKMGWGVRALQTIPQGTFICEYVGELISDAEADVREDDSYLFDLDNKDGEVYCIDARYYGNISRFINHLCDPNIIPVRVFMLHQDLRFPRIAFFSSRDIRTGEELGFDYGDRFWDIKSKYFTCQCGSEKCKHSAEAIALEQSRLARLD
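AlphaScreen read-out: biotin-H3K9 peptide (500 nM) methylation by 20 nM enzyme with 20 uM SAM, 2 h at room temperature after 15 min compound preincubation; anti-monomethyl H3K9 antibody plus donor/acceptor beads, 10 min dark.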
JMJD2A Tudor = inhibitors of human JMJD2A Tudor domain. AID 504339. 4.4% of 390,000 active. Potency, µM (titrated, usually from 114 µM), usual class: inhibitors. AlphaScreen JMJD2A-Tudor / H3K4me3 peptide binding. O75164; also: nearly all actives have a fitted effect of over 50% in size
HP1b chromo inh = HP1-beta chromodomain-methylated histone interaction inhibition | AlphaScreen HP1-beta / biotin-H3K9me3 peptide binding | Potency, µM (top dose mostly 114 µM), most hits filed as inhibitors | 0.56% of 390,000 active | AID 540317; also: nearly all actives have a fitted effect of over 70% in size
Target sequence (P83916 whole entry, looked up): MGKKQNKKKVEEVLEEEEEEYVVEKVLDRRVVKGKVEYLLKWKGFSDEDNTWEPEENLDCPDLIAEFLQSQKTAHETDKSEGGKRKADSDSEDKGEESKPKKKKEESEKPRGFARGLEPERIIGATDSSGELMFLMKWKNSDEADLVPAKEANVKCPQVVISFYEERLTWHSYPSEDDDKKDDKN
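HP1-beta protein (50 nM final) preincubated 30 min at room temperature with biotinylated H3(1-18)K9me3 peptide (50 nM) in PBS pH 7.4, 0.01% Tween-20, then compound added for 30 min. AlphaScreen streptavidin donor/nickel chelate acceptor beads (10 ug/mL final), 30 min dark, luminescence read.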
BAZ2B inh = BAZ2B (human) inhibition; Potency, µM (doses to about 114 µM), most hits filed as inhibitors; 4.4% of 360,000 active; AID 504333; AlphaScreen BAZ2B-H3K14Ac peptide displacement; also: nearly all actives have a fitted effect of over 60% in size
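Compounds, titrated to a top concentration of 110 uM, were incubated 30 min at room temperature with preformed BAZ2B/acetyl-K14 H3 peptide complex (50 nM each). Proximity signal was measured by AlphaScreen after 20 min with beads.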
Sfp inh = blocks B. subtilis Sfp PPTase activity. Potency, µM, hits mostly inhibitors. Q9F4F7. 3.5% of 310,000 active. Biochemical Sfp PPTase activity, qHTS. AID 1490;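 also: the enzyme is Sfp with the accession as filed and its product quenches rhodamine fluorescence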
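Reaction rates are the 30-min fluorescence difference (ex 525, em 598 nm) in wells containing 15 nM Sfp, 5 uM rhodamine-CoA and 12.5 uM BHQ-2-YbbR at pH 7.6 with 10 mM MgCl2.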
Sfp PPTase conf = confirmation of Bacillus subtilis Sfp PPTase inhibitors | shares compounds with Sfp inh | Sfp PPTase enzymatic assay, qHTS titration | Potency, µM (series often up to 114 µM), actives largely listed as inhibitors | 79% of 380 active | AID 2701
Sfp gel assay = Inhibits B. subtilis Sfp phosphopantetheinylation. purified Sfp, gel-based phosphopantetheinylation read-out. Potency, µM, usual class: inhibitors. shares compounds with Sfp inh. 20% of 210 active. AID 2707;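 active = potency below 100 µM; inconclusive = dose-dependent response but potency above 100 µM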;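 also: potency is an IC50 for inhibitors of Sfp transfer activity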
G9a inh-2 = confirmation of human histone methyltransferase G9a inhibitors | Potency, µM, most hits filed as inhibitors | 89% of 370 active | shares compounds with JMJD2A Tudor | G9a H3K9 monomethylation, AlphaScreen, 2 h | AID 588344; also: nearly all actives have a fitted effect of over 65% in size
A number is an active result; [ ] = another dose, or the depositor's remark. Unless noted, calls follow the shape of the dose curve; as a rule, active = well fitted curve in the direction sought with a large enough effect; inconclusive = small, poorly fitted or top-dose-only effect, or another doubt; inactive = no such curve, though single readings can be large; an effect the other way counts as inactive or inconclusive.

For COc1ccc(C(=O)C2CCCN(C(=O)CCc3scnc3C)C2)c(C)c1 (stereo not given) the results were JMJD2A Tudor inactive, HP1b chromo inh inactive, BAZ2B inh inactive, Sfp inh 13µM and Sfp PPTase conf inactive.
`CC1=C(C(=O)O)N2C(=O)[C@@H](NC(=O)[C@@H](N)c3ccc(O)cc3)[C@@H]2SC1` gave G9a inh-1 inactive[21.5 µM], Sfp inh 32µM, Sfp PPTase conf inactive and Sfp gel assay inconclusive.
`NC(=O)C1CCN(C(=O)c2cc3n(n2)C(C(F)(F)F)CC(c2ccco2)N3)CC1` (stereo not given) gave G9a inh-1 inconclusive, JMJD2A Tudor inactive, HP1b chromo inh inactive, BAZ2B inh inactive and Sfp inh inactive.
Screening COc1ccccc1N1C(=O)C=C(Sc2nc(C)cc(C)n2)C1=O returned G9a inh-1 0.45µM, JMJD2A Tudor 7.9µM, HP1b chromo inh 8.9µM, BAZ2B inh inconclusive, Sfp inh 3.2µM, Sfp PPTase conf 1.7µM and Sfp gel assay 6.2µM.
COc1cccc(CNc2ccc(N3CCC(C)CC3)cc2)c1OC was read as G9a inh-1 inconclusive, JMJD2A Tudor 20µM, HP1b chromo inh inactive, BAZ2B inh 40µM, Sfp inh 10µM, Sfp PPTase conf inconclusive, Sfp gel assay inactive and G9a inh-2 2.
Screening Oc1ccc(NCc2cccc(OCc3ccc(F)cc3)c2)cc1 returned JMJD2A Tudor 40µM, HP1b chromo inh inconclusive, BAZ2B inh inactive, Sfp inh 16µM, Sfp PPTase conf 53µM and Sfp gel assay inconclusive.
Screening COc1ccc(/C=C(\C#N)c2nc(-c3cc4ccccc4oc3=O)cs2)cc1OC returned G9a inh-1 inactive, JMJD2A Tudor inactive, HP1b chromo inh inactive and BAZ2B inh inactive.
CC1CCCN(C(=O)c2nn(C)c3c2CSc2ccccc2-3)C1 (stereo not given) was read as JMJD2A Tudor inconclusive, HP1b chromo inh inactive, BAZ2B inh inactive, Sfp inh 45µM and Sfp PPTase conf 53µM.
`O=C(Nc1ccc(-c2csc(Nc3ccc(Cl)cc3)n2)cc1)c1ccccc1` gave JMJD2A Tudor inactive and HP1b chromo inh inactive.
`NC(=O)COC(=O)c1ccc(S(=O)(=O)NCc2ccco2)cc1` gave G9a inh-1 inconclusive, JMJD2A Tudor inconclusive, HP1b chromo inh inactive, BAZ2B inh inconclusive and Sfp inh inactive.
`CCOC(=O)c1c(NC(=O)C(C)Oc2ccccc2F)sc(C(C)=O)c1C` (stereo not given) gave G9a inh-1 inactive, JMJD2A Tudor inactive, HP1b chromo inh inactive and BAZ2B inh inactive.
Cc1cc(Br)c(NC(=O)CSc2n[nH]c(N)n2)c(Br)c1 was read as JMJD2A Tudor inactive and HP1b chromo inh inactive.
O=C(O)CCc1ccc(-c2cccs2)o1 was read as G9a inh-1 inconclusive, JMJD2A Tudor 100µM, HP1b chromo inh inconclusive, BAZ2B inh 56µM, Sfp inh 2.8µM, Sfp PPTase conf 6.6µM and G9a inh-2 7.9.
For CCC1=C[C@@H]2CN(C1)Cc1c([nH]c3ccccc13)[C@@](C(=O)OC)(c1cc3c(cc1OC)N(C)[C@H]1[C@@](O)(C(=O)OC)[C@H](OC(C)=O)[C@]4(CC)C=CCN5CC[C@]31[C@@H]54)C2 the results were Sfp inh 14µM, Sfp PPTase conf inconclusive and Sfp gel assay 56µM.
For CCCC(=O)Nc1ccc(-c2csc(NNC(C)=O)n2)cc1 the results were G9a inh-1 35µM, JMJD2A Tudor inactive, HP1b chromo inh inactive, BAZ2B inh inactive, Sfp inh 5µM, Sfp PPTase conf inconclusive and Sfp gel assay inconclusive.
`COc1ccc2[nH]c(=O)c(CN(C(=O)c3ccco3)C3CCCCC3)cc2c1` gave G9a inh-1 inconclusive, JMJD2A Tudor inactive, HP1b chromo inh inactive, BAZ2B inh inactive, Sfp inh 7.9µM, Sfp PPTase conf 37µM and Sfp gel assay inactive.
